# According to PubChem BioAssay AID453 (PCMD, 2006):
# Hit rate of the full screen: of about 63,000 compounds, about 75 (0.1%) were called active. Cut-off read from the data, not from the text of the source: active = inhibition above about 21%; inactive = the rest. Shown is part of a subset that was picked to be rich in actives.
# Target: Cathepsin B (Homo sapiens) (UniProt P07858)
# Experiment: human cathepsin B inhibitors, primary screen, biochemical, fluorogenic substrate (AID 453);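 note: 0% = enzyme with no compound and 100% = no enzyme blank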
# Conditions: purified cathepsin B, fluorescence, active compounds read high,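 tested at 10 µM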
row,SMILES,inhibition
1,CCOC(=O)c1c(NC(=O)CSc2nnc(Cc3csc(N)n3)n2C)sc(C)c1C,1.53% (inactive)
2,Cc1cccc(N2C(=O)SC(N(CC(=O)O)c3cccc(C)c3)C2=O)c1 (stereo unspecified),8.43% (inactive)
3,CC(=O)Oc1cc2c(C(=O)NCCN3CCOCC3)c(C)oc2c2ccccc12,-1.15% (inactive)
4,CCOC(=O)N1CCN(S(=O)(=O)c2cc3c(cc2C)NC(=O)CO3)CC1,1.1% (inactive)
5,CC(C)OC(=O)c1sc2nc3c(cc2c1N)C(=O)CCC3,1.67% (inactive)
6,O=C(COC(=O)C12CC3CC(CC(C3)C1)C2)NCc1ccco1,-3.05% (inactive)
7,O=C(Nc1ccc2c(c1)nc1n2CCCCC1)c1cc(S(=O)(=O)N2CCOCC2)ccc1Cl,-1.57% (inactive)
8,CC(C)OC(=O)C(C#N)c1nc2ccccc2nc1N1CCN(Cc2ccc3c(c2)OCO3)CC1 (stereo unspecified),0.39% (inactive)
9,COc1ccc(C(=O)Nc2ccc3c(c2)OCO3)cc1OC,1.65% (inactive)
10,CCOC(=O)c1c(NC(=O)CSc2nnc(CN3CCOCC3)n2C)sc2c1CCCC2,-0.13% (inactive)
11,Cc1cc(NC(=O)CCC(=O)N(c2ccccc2)C(C(=O)NC2CCCC2)c2ccncc2)no1 (stereo unspecified),0.19% (inactive)
12,Cc1cc(N=CC2=C(O)CCCC2=O)no1,-1.03% (inactive)
13,COC(=O)CCNc1ccc2c(c1)OCCO2,-7.3% (inactive)
14,O=C(Nc1nc2ccc(S(=O)(=O)N3CCCC3)cc2s1)C1CCCO1 (stereo unspecified),-0.69% (inactive)
15,C=CCNc1nc(C)nc(OC)n1,3.19% (inactive)
16,Cc1cccc(-c2noc(-c3ccc(F)cc3)n2)c1,3.17% (inactive)
17,COc1ccc(N2C(=O)C3CCCN3C2c2cccs2)cc1 (stereo unspecified),2.37% (inactive)
18,COc1ccc(-c2cc(C(=O)NC(C(=O)O)C(C)C)c(C)o2)cc1OC (stereo unspecified),5.71% (inactive)
19,Cc1ccc(-n2c(N)c(C(=O)N3CCOCC3)sc2=S)c(C)c1,-2.06% (inactive)
20,Cc1ccccc1CSc1nnc(Cn2c(=O)sc3ccccc32)n1C,1.64% (inactive)
21,c1ccc(-n2ncc3c2ncn2c(CSc4nc5ccccc5s4)nnc32)cc1,-2% (inactive)

row,SMILES,inhibition
1,CCOC(=O)c1ccc(Nc2cc(C)nc3nc(C)nn23)cc1,-3.59% (inactive)
2,Cc1ccc(NC(=O)CSc2nnc(-c3cnccn3)n2Cc2ccco2)cc1C,3.51% (inactive)
3,Nc1nonc1-c1nc2ccccc2n1CCC(=O)O,7.32% (inactive)
4,C/C(=C(\C#N)C(=O)NCCCN1CCOCC1)N(C)C,2.66% (inactive)
5,Cc1noc(/C=C/N(C)C)c1S(=O)(=O)N1CCCC(C(=O)NCc2ccco2)C1 (stereo unspecified),4.93% (inactive)
6,Cc1cc(C)c(S(=O)(=O)NCCCN2CCOCC2)cc1Br,1.5% (inactive)
7,CCCCSc1nc2c(c(=O)n1CC)SC(C)C2 (stereo unspecified),-3.44% (inactive)
8,CCOC(=O)CCc1c(C)c(C#N)c2[nH]c3ccccc3n2c1=O,2.21% (inactive)
9,c1ccc(CCC2=NCCn3cccc32)cc1,4.22% (inactive)
10,CCOc1cc(-c2conc2N)cc(OCC)c1OCC,0.88% (inactive)
11,Cc1ccccc1C(=O)Nc1cccc(-c2nnc(SCC(=O)O)n2C)c1,0.46% (inactive)
12,Cc1ccc(-c2nn(-c3ccccc3)cc2CN(Cc2ccccc2)C(=O)CCC(=O)O)o1,-3.71% (inactive)
13,COc1ccccc1CNC(=O)CCCNS(=O)(=O)c1cccc2nsnc12,3.57% (inactive)
14,COc1ccc(/C(O)=C2/C(=O)C(=O)N(CCCN(C)C)C2c2ccccc2)cc1OC (stereo unspecified),0.7% (inactive)
15,COc1ncnc2c1N=C1CC(C)(C)CC(N)=C1S2,-1.8% (inactive)
16,Cc1cc(NC(=O)Nc2ccccc2)n(-c2ccccc2)n1,0.02% (inactive)
17,Cc1ccc(-n2c(Cc3cccs3)nnc2SCC(=O)OC(C)C)cc1,11.1% (inactive)
18,CCOc1ccccc1C(=O)NCc1ccco1,-3.58% (inactive)
19,O=C(CCSc1ccccc1)NCCSc1ccccn1,5.87% (inactive)
20,Cc1ccc(Nc2nc(CSc3nnnn3-c3ccccc3)cc(=O)[nH]2)cc1,1.57% (inactive)
21,Cc1nnc(SCC(=O)N(C(C)C)C(C)C)nc1C,3.33% (inactive)

row,SMILES,inhibition
1,O=C(CN1CCOCC1)Nc1ccc(NC(=O)CN2CCOCC2)c(Cl)c1,1.81% (inactive)
2,CSc1ncccc1C(=O)OCC(=O)N1CCOCC1,4.46% (inactive)
3,O=C(Nc1ccccc1)c1cccnc1Nc1ccccc1,-3.06% (inactive)
4,O=C1N=C(N2CCOCC2)CS1,3.2% (inactive)
5,Cn1c(=O)c2c(nc(Br)n2CCSc2nc3ccccc3o2)n(C)c1=O,-0.32% (inactive)
6,C=CCOc1nc2c(c(=O)n(C)c(=O)n2C)n1Cc1ccc(Cl)cc1Cl,0.74% (inactive)
7,CCOC(=O)c1[nH]c2ccccc2c1N=C(C)N(CC)CC,-1.09% (inactive)
8,COCCn1c(SCC(=O)Nc2cc(Cl)ccc2OC)nc2c(c1=O)SC(C)C2 (stereo unspecified),-1.89% (inactive)
9,COc1cccc(N2CCN(C(=O)C3CCCN(S(=O)(=O)c4cnc[nH]4)C3)CC2)c1 (stereo unspecified),-4.17% (inactive)
10,Cc1cc(NC(=O)CSc2nnc(-c3ccc(Cl)s3)o2)no1,1.24% (inactive)
11,Cc1nc2c(-c3ccc(F)cc3)c(C)nn2c(C)c1CCC(=O)N1CCN(c2ccccn2)CC1,-0.57% (inactive)
12,C=C(Br)CN1CCN(CC(=C)Br)CC1,8.43% (inactive)
13,Cn1c(CNc2nc(-c3ccccc3)cs2)nnc1SCC(=O)c1ccccc1,-1.17% (inactive)
14,Cc1ccccc1Nc1nnc(C)c(=O)[nH]1,-0.9% (inactive)
15,CCCN1CCN(C(=O)Cn2ncc3ccccc32)CC1,0.47% (inactive)
16,OCc1nc(CO)n(Cc2ccccc2)n1,5.1% (inactive)
17,NC(=O)CSc1c[nH]c2ccccc12,0.81% (inactive)
18,CC(C)c1nc(N2CCOCC2)c(C#N)c2c1COC(C)(C)C2,1.28% (inactive)
19,CCOC(=O)N1CCN(S(=O)(=O)c2cc(Br)cc3c2N(C(=O)C2CC2)CC3)CC1,2.46% (inactive)
